Experimental data published in PubChem BioAssay (NCI).
Compounds without any hit were thinned out: in the full panel of roughly 83,000, 20% have a hit.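 Negative percent growth values reflect cell death: -40 means 40% of the cells present at the start died, and -100 means all died.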 Calls of active or inactive are those of the source. The calls were made as follows: active = growth percent below 10; inactive = the rest.

Tests used:
Experiment in all cases: NCI-60 one-dose screen, 48 h (100 = growth as untreated, 0 = no growth, -100 = all killed)
Settings in all cases: 10 µM unless noted
[1] = system: HCT-15 colon
[2] = system: HT29 colon
[3] = system: SNB-75 CNS
[4] = system: SNB-19 CNS
[5] = system: U251 CNS
[6] = system: SK-MEL-5 melanoma
[7] = system: LOX IMVI melanoma
[8] = system: SK-MEL-28 melanoma
[9] = system: PC-3 prostate
[10] = system: UACC-62 melanoma

Measured: growth

COc1ccc(C2CC(c3cc(OC)c(OC)c(OC)c3)=NN2c2ccc(S(N)(=O)=O)cc2)cc1 (centres undefined)
inactive: [1] 66.8% | [2] 59.3% | [3] 33.1% | [4] 74% | [5] 53.2% | [6] 58.2% | [7] 52.9% | [8] 76.9%

O=C1/C(=C/c2ccc(F)cc2)CN(Cc2cn(CCNc3ccnc4cc(Cl)ccc34)nn2)C/C1=C\c1ccc(F)cc1
active: [1] -60.5% | [2] -79.2% | [4] -74.4% | [5] -91.4% | [6] -100% | [7] -93.8% | [8] -79.7%
inactive: [3] 50%

N#CC1=C(N)Oc2cc(N)ccc2C1c1ccc(F)cc1 (centres undefined)
inactive: [1] 46.9% | [2] 46.4% | [3] 67.2% | [4] 81.1% | [5] 83.4% | [9] 90.8% | [10] 74.7% | [7] 78.1% | [8] 84.8%

O=C(COc1cccc(/C=C2\COc3ccccc3C2=O)c1)c1ccccc1
inactive: [1] 33.1% | [2] 41.2% | [3] 71% | [4] 100% | [5] 60.9% | [6] 47.7% | [10] 59.4% | [7] 23.7% | [8] 97.2%

COc1ccc(C(=O)COc2cccc(/C=C3\CSc4ccc(C)cc4C3=O)c2)cc1
inactive: [1] 84.8% | [2] 101% | [3] 95% | [4] 97% | [5] 97% | [6] 88.2% | [10] 75.2% | [7] 74.2% | [8] 120%

CSc1nnc(-c2sc3nnc(-c4ccccc4)c(-c4ccccc4)c3c2O)o1
inactive: [1] 54.6% | [2] 107% | [3] 78.4% | [4] 66.4% | [5] 62.9% | [6] 83.5% | [10] 58.9% | [8] 85.5%

O=C(CCCCCCC(=O)Nc1ccc2c(c1)/C(=C/c1ccc[nH]1)C(=O)N2)NO
active: [2] 8.62% | [5] -9.13% | [6] -75% | [7] -69.8%
inactive: [1] 41.5% | [3] 53% | [4] 16.3% | [8] 14.6%

Cc1nc2cc(Nc3nc(Nc4ccc(F)cc4)nc(N4CCCC4)n3)ccc2n1Cc1ccccc1
inactive: [4] 33.6%
active: [1] -33.4% | [2] -76.1% | [3] -15.1% | [5] -70.9% | [6] -53.4% | [7] -86% | [8] -10.6%

COc1ccc(/C=C2\CN(Cc3cn(CCCNc4ccnc5cc(Cl)ccc45)nn3)C/C(=C\c3ccc(OC)cc3)C2=O)cc1
inactive: [1] 67.6% | [2] 14.6% | [3] 70.1% | [4] 72.9% | [5] 41.3% | [6] 52.7% | [7] 35.5% | [8] 80.5%

C[C@@H](Oc1cc(-c2cnn(C3CC4(CNC4)C3)c2)cnc1N)c1c(Cl)ccc(F)c1Cl
active: [2] -11.9%
inactive: [1] 35.4% | [3] 25.1% | [4] 96.7% | [5] 61.8% | [9] 24.7% | [10] 53% | [7] 11.5% | [8] 58.9%

Cc1nc2cc(Nc3nc(Nc4ccc(F)cc4)nc(-c4ccc(Cl)cc4)n3)ccc2n1Cc1ccccc1
inactive: [1] 64.4% | [2] 55.8% | [3] 65.2% | [4] 83.4% | [5] 69.7% | [6] 83.4% | [7] 76.6% | [8] 92.6%

CCCCNNC(=O)c1ccc(Br)cc1
inactive: [1] 78.6% | [2] 36.9% | [3] 61.1% | [4] 76.6% | [5] 61.9% | [9] 61.4% | [10] 40.9% | [7] 62.1% | [8] 53.2%

O=C(Nc1ccccc1O)c1ccc(NS(=O)(=O)c2cccc3cccnc23)cc1
inactive: [1] 63.9% | [2] 39.9% | [3] 48.5% | [4] 67.9% | [5] 46.5% | [9] 59% | [10] 23.1% | [8] 37.6%

COc1cc(C(=O)N(C(C)C)C2CCCCC2)cc(OC)c1OC
inactive: [1] 103% | [2] 99.2% | [3] 87.6% | [4] 97.9% | [5] 102% | [9] 89.8% | [10] 96.5% | [7] 94.6% | [8] 105%

CCOc1ccc(/C=N\N2CCCCCC2)cc1OCC
inactive: [1] 62.1% | [2] 100% | [3] 85.2% | [4] 96.2% | [5] 86% | [6] 83.1% | [10] 75.1% | [8] 95.5%

Clc1ccc(Nc2ccnc(N3CCN(c4ccnc5cc(Cl)ccc45)CC3)n2)cc1
inactive: [1] 20.4% | [2] 32.2% | [3] 27.7% | [4] 58.2% | [5] 51.9% | [9] 37.7% | [10] 31.3% | [8] 63.8%

O=C1CN2CCC1C/C2=C\c1ccnc2c(Cl)cccc12 (centres undefined)
inactive: [1] 82.6% | [2] 106% | [3] 85.5% | [4] 98.2% | [5] 98.4% | [6] 108% | [10] 90.5% | [7] 96% | [8] 127%

Nc1nc(N)c(C=Nc2ccc(Br)cc2)c(Nc2ccc(Br)cc2)n1
inactive: [1] 88.5% | [2] 101% | [3] 91.3% | [4] 99.8% | [5] 95.1% | [6] 108% | [10] 87% | [7] 81% | [8] 106%

Cc1ccc2c(c1)c(Sc1ccc(C(=O)NO)cc1)c1n2CN(C)CC1
active: [5] 2.16% | [9] -3.93% | [10] -1.71% | [7] -33.1% | [8] 7.31%
inactive: [1] 58.7% | [2] 25.6% | [3] 17.8% | [4] 31%

Cc1nc2cc(Nc3nc(NCCO)nc(Nc4ccc(F)cc4)n3)ccc2n1Cc1ccccc1
inactive: [1] 100% | [2] 71.9% | [3] 102% | [4] 100% | [5] 86.3% | [6] 80.3% | [7] 81.9% | [8] 108%

COc1ccccc1/C=C/C(=O)/C=C/c1ccccc1O
active: [1] -17.7% | [2] -41.8% | [5] -78.9% | [10] -58.9% | [7] -67.7% | [8] -86.9%
inactive: [3] 31.3% | [4] 31.8% | [6] 63.7%

CSc1ccc(OC(C)=O)cc1C
inactive: [1] 95% | [2] 104% | [3] 94.3% | [4] 109% | [9] 96.6% | [6] 98.8% | [10] 98.1% | [7] 95.5% | [8] 110%

COc1ccc(-n2ncc3c2ccc2cc(S(=O)(=O)c4ccccc4)c(=O)n(C)c23)cc1
inactive: [1] 92% | [2] 81.2% | [3] 49.6% | [4] 92.7% | [9] 86.7% | [6] 95.9% | [10] 87.8% | [7] 86% | [8] 91.2%

Nc1cc(Br)c(-c2nnc(CCC(=O)c3nc4ccccc4[nH]3)o2)c(Br)c1
inactive: [1] 104% | [2] 84.1% | [3] 58.9% | [4] 85.5% | [9] 74.9% | [6] 47.7% | [10] 55.6% | [7] 44.7% | [8] 65.4%

COc1ccc(/C=C/C(=O)N2CCC(O)CC2)cc1OC1CCCC1
inactive: [1] 102% | [2] 102% | [3] 90.2% | [4] 95.7% | [9] 96.5% | [6] 99.3% | [10] 97.9% | [7] 95.3% | [8] 115%

COc1ccc2nc(-n3nc(C)cc3C)c(-n3nc(C)cc3C)nc2c1
inactive: [1] 102% | [2] 100% | [3] 116% | [4] 102% | [9] 105% | [6] 100% | [10] 105% | [7] 101% | [8] 107%

O=C(C[Si](CC(=O)c1cccc(C(F)(F)F)c1)CC(=O)c1cccc(C(F)(F)F)c1)c1cccc(C(F)(F)F)c1
active: [9] -14.7%
inactive: [1] 99.1% | [2] 62.8% | [3] 90.8% | [4] 101% | [6] 99.8% | [10] 66.7% | [7] 73.2% | [8] 98.6%

COc1nc2c(cc1S(=O)(=O)c1ccccc1)CCc1c-2cnn1-c1cccc(Cl)c1
inactive: [1] 71% | [2] 54.9% | [3] 85.5% | [4] 98.2% | [9] 64.4% | [6] 88% | [10] 71.2% | [7] 93.9% | [8] 86.4%

COc1nc2c(cc1S(=O)(=O)c1ccccc1)CCc1c-2cnn1-c1ccccc1
inactive: [1] 59.8% | [2] 54.7% | [3] 65.8% | [4] 89.3% | [9] 50.3% | [6] 86.6% | [10] 69.4% | [7] 90% | [8] 82.9%

CCCCCCCCCCCCCCCC[N+]1(C)CCOCC1
inactive: [1] 40.4% | [3] 11.7% | [6] 40% | [10] 46.9% | [8] 86%
active: [2] 1.36% | [4] -29.1% | [9] -52% | [7] -79%
